Most compounds without a hit are left out; they make up all but 2.8% or so of the library.
Peg3 prom inh: Peg3 promoter activity inhibition; HeLa PEG-Prom luciferase reporter, luminescence, overnight; inhibition, % at 20 µM; 1.7% of 360,000 active; AID 588405;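 active = inhibition of at least 50% at 20 µM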
CF NFkB inh: blocks PAF-induced NF-kB reporter in cystic fibrosis cells | inhibition, % at 5 µM | KKLEB NF-kB-GFP reporter, GFP fluorescence overnight | 0.86% of 360,000 active;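 active = at least 50% inhibition at 5 µM, scaled per plate between neutral and stimulator controls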;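 also: PAF is a Pseudomonas aeruginosa culture filtrate used as stimulus; plate controls were PAF-stimulated DMSO wells for no effect and unstimulated DMSO wells for full effect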
HIF-2a inh: HIF-2a inhibition; 786-0 RCC cells HIF-2a reporter, luciferase luminescence, overnight; inhibition, % at 18.8 µM; 0.72% of 360,000 active; AID 624352;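 active = inhibition of the luminescence signal of 40% or more relative to plate controls, in a single-dose primary screen at 18.75 µM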
KKLEB cytotox: reduces viability of KKLEB cystic fibrosis airway cells | activity change (cytotoxicity), % at 5 µM | 0.36% of 360,000 active | KKLEB CF airway cells viability, ATPlite luminescence, overnight; hits give low values; cells stimulated with P. aeruginosa culture filtrate | AID 602141;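 active = corrected activity change at or below -50% at 5 µM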
MITF TRPM1 inh: reduces MITF-dependent TRPM1 promoter luciferase signal; inhibition, % at 12.5 µM; SK-MEL-5 TRPM1 promoter luciferase, 24 h; 0.83% of 330,000 active; AID 488899;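 active = mean inhibition across replicates of 60% or more, whatever share of single replicates reaches that level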
Shn3 inh set2: Schnurri-3 reporter inhibition in Clone20 osteoblasts | Clone20 osteoblast Shn3 3'UTR firefly luciferase, 24 h | 0.52% of 360,000 active | inhibition, % at 12.5 µM;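 active = mean inhibition of at least 75% with every replicate also reaching 75%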;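 also: 0% = median of neutral control wells and 100% = pilot-screen positive control compound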
CF NFkB inh conf: confirmation of cystic fibrosis induced NF-kB inhibitors; shares compounds with CF NFkB inh; KKLEB CF airway cells, PAF-induced NF-kB-GFP fluorescence, overnight; inhibition, % at 5 µM; 64% of 1,300 active; AID 602472; in the data active = inhibition above about 40%;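 also: stimulus PAF is a Pseudomonas aeruginosa filtrate and not platelet activating factor; plate controls were DMSO wells with stimulus for no effect and unstimulated DMSO wells for full effect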
Starred values were filed as active, the others as inactive; . = not tested or not shown.

SMILES	Peg3 prom inh	CF NFkB inh	HIF-2a inh	KKLEB cytotox	MITF TRPM1 inh	Shn3 inh set2	CF NFkB inh conf
O=C(Cc1ccc(Br)cc1)Nc1ccc2[nH]ncc2c1	5.1	52.6*	17.5	-45.4	-2.6	12.8	15.5
CC1(C(=O)Nc2ccc3[nH]ncc3c2)CCN1C(=O)Cc1ccc(-c2ccccc2)cc1 (stereo not drawn)	24.4	-21.9	20.8	-4.8	.	78.1	.
CCN(C[C@H]1N[C@@](C)(C(=O)OC)[C@H]2C(=O)N(Cc3ccccc3)C(=O)[C@@H]12)C(=O)c1ccc(C)cc1	-11.4	-8.7	-1.8	20.0	7.2	11.5	.
O=C(NCC1CCCO1)C1CCN(S(=O)(=O)c2cccc3nonc23)CC1 (stereo not drawn)	16.6	3.0	18.9	3.6	-0.7	4.2	.
CC(=O)c1ccc(Sc2nnnn2-c2ccccc2)c([N+](=O)[O-])c1	38.2	76.3*	12.6	-32.0	62.8*	21.0	28.4
CCOC(=O)N1CCc2c(sc(NC(=O)CN3CCOCC3)c2C(=O)Nc2ccccc2)C1	23.7	56.7*	18.2	-8.8	-2.9	1.6	-0.8
CC(C)c1nc(SCC(=O)N2CCCc3ccccc32)c2c(=O)n(C)c(=O)n(C)c2n1	62.7*	64.5*	-0.3	-8.1	.	31.7	11.7
CCOC(=O)c1sc(NC(=O)c2cccc(S(=O)(=O)N3CCc4ccccc43)c2)c(C#N)c1C	39.9	60.6*	-16.2	-31.7	22.0	30.8	66.1*
CCCCN(C)C(=O)c1ccc(Nc2nc(C(N)Cc3ccc(C(F)(F)F)cc3)cs2)nc1 (stereo not drawn)	96.4*	50.9*	0.7	-43.7	.	12.9	20.1
Cc1cc2nc(-c3ccco3)c(Cc3ccccc3C(F)(F)F)n2c(C)c1Br	.	.	-3.3	.	.	.	.
CC1(C)CC2(CCO1)OC(=O)CC2C(=O)NCc1ccccc1 (stereo not drawn)	12.9	-18.6	11.6	10.6	7.2	-2.3	.
O=C(N/N=C/c1cccnc1)c1ccccc1Cl	-103.0	-13.5	-118.8	-4.5	-17.4	-38.7	.
C/C(=N/NC(=O)c1ccccn1)c1ccncc1	-127.5	5.4	-174.3	5.6	-32.6	-33.8	.
Cc1nc2c(=O)n(C)c(=O)n(C)c2nc1Cl	108.0*	75.1*	39.1	9.0	43.0	96.8*	-11.9
COc1cc(C(=S)N2CCOCC2)cc(OC)c1OC(=O)c1ccc(F)cc1	9.2	-12.5	17.5	5.7	-2.2	-7.7	.
Cc1nn(-c2ccccc2)c(Cl)c1/C=N/NC(N)=O	-22.5	-8.2	-88.0	-12.9	4.3	8.0	.
CCOC(=O)CSc1nc(C)cc(C)c1C#N	-22.6	7.1	-7.7	-1.5	6.3	4.7	.
COC(=O)N1C(=O)[C@@](Cc2ccccc2)(c2ccccc2)N1C(=O)OC	24.8	56.6*	6.7	-9.8	38.2	3.0	54.6*
NC(=O)N/N=C/c1c(Sc2nnnn2-c2ccccc2)nc2ccccn2c1=O	103.3*	71.4*	3.5	-38.3	14.9	3.8	72.0*
CCn1c2ccccc2c(=O)c2ccccc21	12.9	-2.1	0.6	-5.5	-0.2	-18.7	.
CCOc1ccccc1NC(=S)Nc1ccc2cn[nH]c2c1	-53.3	57.6*	-60.4	2.3	-9.0	-23.0	66.6*
O=C(NCCc1c[nH]c2ccccc12)C(=O)NCC(c1ccco1)N1CCN(c2ccc(F)cc2)CC1 (stereo not drawn)	25.8	51.2*	21.1	-47.9	13.5	17.9	-17.4
CCc1nnc(NC(=O)CCc2ccc(C)o2)s1	-17.6	11.3	-7.5	-1.5	-18.1	-5.6	.
C=C(C)[C@@H]1CC[C@]2(C(=O)O)CC[C@]3(C)[C@H](CC[C@@H]4[C@@]5(C)CC[C@H](O)C(C)(C)[C@@H]5CC[C@]43C)[C@@H]12	54.0*	69.7*	4.0	4.6	4.7	-1.6	55.8*
Cc1noc(C)c1COC(=O)c1cc2c(C)nn(-c3ccc(F)cc3)c2s1	13.7	51.0*	21.4	-31.2	8.2	3.1	8.1
SMILES	Peg3 prom inh	CF NFkB inh	HIF-2a inh	KKLEB cytotox	MITF TRPM1 inh	Shn3 inh set2	CF NFkB inh conf
CCOC(=O)C(NC(=O)CC)(N1CCc2ccccc2C1)C(F)(F)F (stereo not drawn)	13.0	6.0	12.4	3.0	9.3	-10.5	.
Cc1ccccc1-c1nc(-c2cccnc2)no1	-205.8	-0.1	-227.9	2.9	-37.8	-47.8	.
CCOC(=O)C1(Cc2ccccc2C#N)CCCCC1=O (stereo not drawn)	3.9	-8.3	0.9	-12.4	-0.7	9.9	.
Nc1nccc(-c2cc(-c3ccc(Cl)cc3Cl)no2)n1	-111.5	51.4*	-230.9	-21.8	-22.9	-35.2	27.0
CN(c1cccc(Cl)c1)S(=O)(=O)c1cccc(C(=O)Nc2nc3ccccc3[nH]2)c1	75.9*	80.4*	-147.4	-16.0	-9.0	30.3	47.0*
CC1CCC(C(C)C)C(OC(=O)C[n+]2cc(-c3ccc(Cl)cc3)n3c2CCC3)C1 (stereo not drawn)	22.1	20.2	-8.9	-24.9	29.2	15.8	.
CCCCc1nc(Cl)c(C#N)c2c1CSC(C)(C)C2	4.5	15.7	21.6	-17.1	-8.1	-4.1	.
O=C(O)C(Cc1ccccc1[N+](=O)[O-])N1C(=O)c2ccccc2C1=O (stereo not drawn)	5.3	-5.2	22.0	8.9	2.9	-6.1	.
CC(C)C1C(=O)N(Cc2cn(Cc3ccco3)nn2)CCS(=O)(=O)N1Cc1ccc(-c2ccc(F)cc2)cc1 (stereo not drawn)	20.8	55.9*	-31.6	13.1	.	45.8	35.5
CSCCC(NC(=O)c1ccco1)C(=O)N1CC(C)OC(C)C1 (stereo not drawn)	3.5	0.7	7.3	17.0	.	10.7	.
N#CC1=C(N)Oc2cc(O)c(C=Nc3ccccc3)cc2C1c1ccccc1 (stereo not drawn)	-12.4	41.4	30.7	15.8	50.5	-3.8	.
COc1ccc(-n2nc(C(=O)NCC(=O)NCCc3ccc(OC)c(OC)c3)c3ccccc3c2=O)cc1Cl	45.8	8.5	10.8	-13.1	6.2	7.3	.
CCOc1ccc(C(C(=O)NCC2CCCO2)N(Cc2cccs2)C(=O)c2snc(C(N)=O)c2N)cc1 (stereo not drawn)	47.8	72.0*	4.8	-30.4	7.8	19.7	71.7*
O=C(Nc1cc(-c2nc3ncccc3o2)ccc1Cl)c1ccc([N+](=O)[O-])o1	88.0*	80.3*	-46.1	-22.9	79.3*	35.0	-182.0
CCc1nc(Cl)c(C#N)c2c1CSC(C)(C)C2	4.0	57.5*	21.7	-21.1	-7.3	7.3	42.1*
CCCc1nc(Cl)c(C#N)c2c1CCCC2	-5.7	68.3*	18.0	-12.5	-12.8	9.5	75.9*
CC1(Cc2ccc(Cl)cc2)C(=O)Nc2ccc(-c3cccnc3)cc21 (stereo not drawn)	23.1	79.3*	15.9	-29.7	.	23.6	91.1*
COC(=O)C1CCN(C2CN(Cc3ccccc3)S(=O)(=O)C2)CC1 (stereo not drawn)	-7.4	-22.7	8.0	24.7	.	-11.9	.

High-throughput results: PubChem, several laboratories
